Assay outcomes as filed in PubChem BioAssay.
TDP-43 yeast inh = TDP-43 toxicity inhibition in yeast. TDP-43 expressing yeast growth rescue, BacTiter-Glo, 24 h. Potency, µM (highest dose often 46.1 µM), usual class: activators. 410,000 compounds, 1.8% hits; further: nearly all actives have a fitted effect of over 50% in size
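Yeast expressing TDP-43 (pregrown in raffinose, seeded at OD600=0.02 in galactose medium) exposed to compounds 24 hr at 30 deg C. Growth read by BacTiter-Glo luminescence; rescue of toxicity appears as increased signal.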
Abeta rescue = compounds reversing amyloid beta toxicity in yeast; yeast expressing A-beta42, growth rescue, OD600, 48 h; response scale: 0% DMSO, 100% iron-clioquinol control; 410,000 compounds, 0.063% hits; Potency, µM (top dose mostly 46.1 µM), hits mostly activators; further: nearly all actives have a fitted effect of over 55% in size
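Yeast growth medium received pinned compounds, then yeast cells expressing toxic A-beta were added; plates incubated at 30 C for 48 hr. Growth read as absorbance at 600 nm, normalized to DMSO and equimolar FeCl3 plus clioquinol controls.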
FUS yeast rescue = suppressors of FUS proteinopathy in yeast; S. cerevisiae FUS-expressing, growth rescue, OD600, 24 h; Potency, µM (titrated, usually from 76.6 µM), hits mostly activators; 390,000 compounds, 0.24% hits; further: nearly all actives have a fitted effect of over 55% in size
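Yeast FUS proteinopathy model; galactose-induced FUS (2%), starting OD 0.005. Cpds in dilution series, 24hr, 30C, 99% humidity. Abs 600 nm growth. Pos ctrl CP55940 (top 92uM final); neg ctrl DMSO.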
aSyn yeast inh = alpha-synuclein toxicity inhibition in yeast. AID 652106. Potency, µM (doses to about 46.1 µM), most hits filed as activators. Yeast expressing alpha-synuclein, growth rescue, BacTiter-Glo, 24 h. 370,000 compounds, 0.14% hits; further: nearly all actives have a fitted effect of over 65% in size
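Screening used galactose-induced yeast with toxic alpha-synuclein levels, exposed to compound for 24 hr at 30 deg C. Cell growth, read with BacTiter-Glo luminescence, gave the measured signal.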
A number is an active result; n = inactive; u = inconclusive; x = no result given; ! = a repeat was not active. Rows were chosen to be rich in hits. Some 2.1% of all compounds tested hit in one or more screens of this group. The call rests on the fitted dose curve; in most records, active means well fitted curve in the direction sought with a large enough effect; inconclusive means small, poorly fitted or top-dose-only effect, or another doubt; inactive means no such curve, though single readings can be large; an effect the other way counts as inactive or inconclusive.

SMILES	TDP-43 yeast inh	Abeta rescue	FUS yeast rescue	aSyn yeast inh
CCNc1nc(C#N)nc(Nc2ccccc2)n1	x	x	x	n
C=CCn1c(SCC(=O)OC(C)C)nnc1-c1ccc(C)cc1	x	x	n	x
COc1ccccc1C1CC(c2cccs2)=Nc2ccccc2S1 (stereo not drawn)	n	n	n	n
O=C(NCc1ccccc1)C1C(c2ccc3c(c2)OCO3)=Nc2ccccc2N1C(=O)c1ccccc1 (stereo not drawn)	12.6µM	n	n	n
c1ccc(-c2ccc3[nH]ccc3c2)cc1	12.6µM	n	n	n
CCC(C)NC(=O)c1ccc(COc2ccccc2Cl)cc1 (stereo not drawn)	u	n	n	n
CCOCCCn1c(SCC(=O)Nc2ccccc2OC)nc2c(oc3ccccc32)c1=O	22.4µM	n	u	x
CCc1ccc(CNC(=O)c2c(C)oc3ncn(CC(C)C)c(=O)c23)cc1	25µM	n	n	x
COC(=O)Cn1nc(-c2ccccc2)c2cccc(C(F)(F)F)c21	x	x	n	x
COc1cc2nc(CCNCc3ccccc3)nc(NC3CCN(C)CC3)c2cc1OC	x	x	x	n
O=C(Nc1ccc(Cl)c(Cl)c1)N1CCSCC1	13µM	n	n	n
COc1ccc(-c2nnc(SCC(=O)Nc3ccccc3OC)o2)cc1	u	n	n	n
CCC(=O)Nc1cccc(C(=O)OCc2cccc([N+](=O)[O-])c2)c1	11µM	n	n	n
O=C(c1ccc(Cl)c(Cl)c1)N1CCN(c2ccnc3cc(Cl)ccc23)CC1	x	x	n	x
O=c1c2ccccc2nc(-c2ccccc2)n1O	n	n	n	n
COc1ccc(Nc2oc(COc3ccc(C)cc3)nc2C#N)cc1	22.4µM	n	n	x
COCc1cc(Sc2ccc(Br)cc2)nc(-c2ccccc2)n1	n	n	n	n
Cc1cc(-c2nc(-c3ccncc3)no2)ccc1[N+](=O)[O-]	11µM	n	n	n
C/C(=N\NC(=S)NCC(C)(C)C)c1cc(F)cc(F)c1O	12.6µM	u	n	n
CCOC(=O)[C@H]1[C@H]2COc3ccc(Br)cc3[C@@H]2N2C(=O)N(c3ccccc3)C(=O)[C@@]12C	n	n	u	n
C=CCNC(=O)CSc1nc2c(c(=O)[nH]1)CCCC2	x	x	n	x
CC(C)=CCC[C@](C)(O[C@@H]1O[C@H](CO[C@@H]2OC[C@@H](O)[C@H](O)[C@H]2O)[C@@H](O)[C@H](O)[C@H]1O)C1CC[C@]2(C)C1[C@H](O)CC1[C@@]3(C)CC[C@H](O[C@@H]4O[C@H](CO)[C@@H](O)[C@H](O)[C@H]4O)C(C)(C)C3CC[C@]12C (stereo partly drawn)	n	n	15.8µM	n
Cc1cnc2c(C)cccc2c1/C=C/c1ccc(N(C)C)cc1	x	x	x	n
Cc1cc(NC(=O)c2ccoc2C)ccc1Br	11.2µM	n	n	n
c1ccc2c(c1)OCC(CNc1ncnc3sccc13)O2 (stereo not drawn)	20µM	n	n	n
SMILES	TDP-43 yeast inh	Abeta rescue	FUS yeast rescue	aSyn yeast inh
O=C(Nc1ccc(OC(=O)c2ccco2)cc1)c1ccco1	n	n	n	n
Cc1cc(Nc2cccc(Cl)c2)c2ccccc2n1	n	n	n	n
CCn1cc(C(=O)OCC(=O)c2cc(C)n(-c3ccc(OC(F)F)cc3)c2C)c(=O)c2ccc(C)nc21	12.6µM	n	x	n
CCCCCCSc1cc(-c2nc3cc(C)ccn3c2NCCCC)ccc1OC	n	n	28.2µM!	n
O=C(c1ccc(NC(=S)Nc2ccc(Cl)c(Cl)c2)cc1)N1CCCC1	18µM	n	n	n
CCCn1c(NC(=O)c2ccc(Br)cc2)nc2ccccc21	n	n	n	n
Cc1ccc(CNC(=O)CSc2ncc3c(n2)-c2cc(Cl)ccc2N(C)S3(=O)=O)cc1	n	n	n	x
CC1CCCC(NC(=O)COC(=O)c2ccc(N(C)C)cc2)C1C (stereo not drawn)	10µM	n	n	x
COc1ccc2c(c1OC)C(=O)N1N=C(c3ccc(Cl)cc3)CC21 (stereo not drawn)	35µM	n	n	n
COc1ccc(C2=NN3C(C2)c2ccccc2OC32C(=O)N(C)c3ccccc32)cc1 (stereo not drawn)	22.4µM	n	u	n
NNC(=O)c1ccc(COc2ccc3ccccc3c2)cc1	16µM	n	n	n
COc1ccc(N(CC(=O)Nc2cccc(N(C)S(C)(=O)=O)c2)S(=O)(=O)c2ccc(C)cc2)cc1	n	n	28.2µM	n
CC(=O)Nc1ccc(/C=N\NC(=O)c2cccc(S(=O)(=O)N(C)C)c2)cc1	x	x	n	x
CCOc1ccccc1NC(=O)c1ccccc1NC(=O)c1ccco1	n	n	n	n
C=CCCC1(CCC)C(=O)/C(=C(\O)c2ccccc2)C(=O)C(CCC)=C1OC (stereo not drawn)	x	x	n	x
Cc1ccc(N2C(=O)[C@@H]3[C@H](C2=O)[C@H]2C=C(C(=O)c4ccccc4)C=CN2[C@@H]3C(=O)c2ccc(Cl)cc2)cc1	n	n	28µM	n
O=C(Nc1ccccc1Cl)N1CCCN(c2nc(-c3ccccc3)ns2)CC1	n	n	n	n
O=C(Nc1cc(F)ccc1F)c1cnn2c1NC(=C1CC1)C=C2C(F)F	x	x	x	n
COc1ccc(OC)c(NC(=O)c2ccc(OC3CSC3)cc2)c1	12.6µM	u	n	n
CCN(CC)C1=N/C(=C\c2ccc(OC)cc2)C(=O)N1c1ccccc1	22.4µM	n	n	n
C[C@@H](C(=O)NCCc1ccccc1)N1C(=O)N2CCc3c([nH]c4ccccc34)[C@@]2(C)C1=O	35.5µM	n	n	u
O=C(NC(=S)Nc1ccccc1N1CCCCC1)c1cccs1	u	n	n	n
C(=C\c1ccnc2ccccc12)/c1cc2c3c(c1)CCCN3CCC2	x	x	x	n
Cc1nc(N2CCN(C)CC2)c2nnn(Cc3ccccc3)c2n1	x	x	x	n
CCCCOC(=O)c1cccc(NC(=O)CCC(=O)O)c1	n	n	n	n
SMILES	TDP-43 yeast inh	Abeta rescue	FUS yeast rescue	aSyn yeast inh
OC(COc1ccccc1)Cn1c2ccccc2c2ccccc21 (stereo not drawn)	18µM	u	x	n
O=C(NC(=S)Nc1ccc(S(=O)(=O)N2CCCC2)cc1)C1CC1	n	u	n	n
O=C(CSc1ccc(-c2ccccn2)nn1)NCc1ccc(F)cc1	15.8µM	n	u	n
C[C@H]1[C@H](NC(=O)c2ccc(C(F)(F)F)cc2)CC[C@@]23CCCN2C(=O)CCC[C@@H]13	x	x	n	x
COC(=O)[C@]12C[C@H](CC(=O)N3CCCCC3)C(=O)N(Cc3ccc(Cl)cc3Cl)C1=C[C@H](C1CCCC1)O[C@@H]2C	x	x	n	x
COC(=O)[C@]12C[C@H](CC(=O)N3CCOCC3)C(=O)N(Cc3ccc4c(c3)OCO4)C1=C[C@H](C(C)C)O[C@@H]2C1CC1	x	x	n	x
Cc1ccc(OCc2nc(C#N)c(NCc3ccc4c(c3)OCO4)o2)cc1	11µM	n	n	n
CC1(NC(=O)c2ccc(C#Cc3cccc(F)c3)cn2)COC1	x	x	n	x
